# Measurements as given in paper PMC5540273 (PLoS ONE, 2017).
# How the values were obtained:
# Details in all cases: concentration: 1 μM, replicates: in singlicate; n = 1
# DDR2 = tested on: DDR2
# DLK = tested on: T1, DLK
# T1 construct: gene MAP3K12
# DMPK2 = tested on: T2, DMPK2
# T2 construct: gene CDC42BPG
# DMPK = tested on: DMPK
# DRAK1 = tested on: T3, DRAK1
# T3 construct: gene STK17A
# DRAK2 = tested on: T4, DRAK2
# T4 construct: gene STK17B
# DYRK1A = tested on: DYRK1A
# DYRK1B = tested on: DYRK1B
# DYRK2 = tested on: DYRK2
# EGFR = tested on: EGFR
# 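Further: KINOMEscan kinase panel screen.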
SMILES,%Inh (DDR2),%Inh (DLK),%Inh (DMPK2),%Inh (DMPK),%Inh (DRAK1),%Inh (DRAK2),%Inh (DYRK1A),%Inh (DYRK1B),%Inh (DYRK2),%Inh (EGFR)
CSc1ccc(NC2=C(c3ccccc3Cl)C(=O)NC2=O)cc1 [SB-342411],0%,0%,0%,0%,0%,0%,67%,78%,3%,18%
CCC(CC)(CC)n1cnc2c(N)ncnc21 [SKF-97620],24%,0%,0%,7%,7%,25%,0%,0%,20%,0%
O=c1cc(N2CCOCC2)nc2n(Cc3cccc(Cl)c3)ccn12 [GSK2296823],0%,0%,0%,0%,0%,0%,28%,0%,9%,20%
c1ccc(-c2ccc3c(-c4ccnc(Nc5ccc6c(c5)OCCO6)n4)cnn3n2)cc1 [GW818941],26%,0%,0%,20%,15%,0%,8%,16%,0%,14%
Nc1nc(-c2cccnc2)c(-c2ccnc3ccccc23)s1 [GW684083],43%,60%,0%,0%,32%,0%,20%,0%,9%,0%
CS(=O)(=O)CCNCc1nc(-c2ccc3ncnc(Nc4ccc(OCc5cccc(F)c5)c(Cl)c4)c3c2)cs1.Cl [GW583340],20%,2%,0%,0%,7%,17%,12%,20%,16%,99.9%
Cn1ccc2ncnc(Oc3ccc(NC(=O)Nc4cccnc4)c(Cl)c3)c21,90.7%,0%,0%,0%,8%,2%,0%,33%,14%,20%
O=C(c1ccc(-c2cc(-c3c[nH]nc3-c3ccccn3)ccn2)cc1)N1CCCC1 [GW792479],24%,0%,0%,0%,0%,10%,0%,0%,0%,27%
O=C(Nc1ccccc1)Nc1ccc(Oc2ccc3nccn3n2)cc1,100%,18%,0%,6%,0%,0%,0%,30%,70%,23%
Cl.O=S(=O)(c1cccc(F)c1)c1ccc(Nc2ncnc3cc(Br)sc23)cc1Cl [GSK306886],0%,0%,15%,0%,9%,0%,7%,0%,14%,99.2%
Fc1cccc(COc2ccc(Nc3ncnc4nn5ccccc5c34)cc2Cl)c1 [GW689066],37%,52%,0%,0%,87%,0%,8%,0%,0%,
Cl.Fc1ccccc1COc1ccc(Nc2ncnc3ccc(-c4nnc(C(F)(F)F)o4)cc23)cc1Cl [GW424170],18%,11%,11%,0%,4%,0%,4%,0%,11%,99.4%
COc1cc2c(Nc3cccc(NC(=O)c4ccccc4)c3)ncnc2cc1OCCCN1CCOCC1 [GSK223810],16%,13%,0%,0%,11%,0%,0%,15%,33%,87%
Nc1nccc2scc(-c3ccc4c(c3)CCN4C(=O)Cc3cc(F)ccc3F)c12 [GSK2587663],1%,21%,13%,0%,3%,5%,0%,12%,5%,21%
CN1c2ccc(-c3ccc(C(=O)NCCO)cc3)cc2-c2[nH]ncc2S1(=O)=O,0%,29%,7%,0%,24%,29%,47%,49%,31%,0%
N#Cc1ccc(Oc2ccc(Nc3ncnc4cc[nH]c34)cc2Cl)cc1,0%,0%,4%,0%,32%,1%,1%,15%,0%,96.7%
